Activity calls are given as the source filed them. The calls were made as follows: active = hit-call score of the fitted dose curve at least 0.9, where 1 is the maximum; inactive = score below 0.9.

Among the data in PubChem BioAssay (EPA / NIEHS) are outcome values, retold here.

The assay is described as follows: ATG_AP_2_CIS: Attagene CIS-FACTORIAL HepG2 Assay for human Activator Protein 2 (AP-2) (AID 2282932). As to conditions: HepG2 AP-2 cis-reporter, Attagene transcription factor profiling; actives raise or lower the signal. The procedure, abridged: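 Endogenous transcription factor activity is reported through transfected multiplex reporter constructs in HepG2, after 24 h of compound exposure. Transcripts were quantified by RT-PCR and capillary electrophoresis of fluorescent fragments. Bidirectional fit against DMSO.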
`Nc1cc(Cl)c(N)c(Cl)c1`: the compound was called inactive.

With `O=C(CC(=O)C(F)(F)C(F)(F)F)C(F)(F)F`, the outcome was inactive. With `FC(F)(F)C(F)(F)CNCC(F)(F)C(F)(F)F`, the compound was called inactive. To `CCc1c(Br)c(Br)c(Br)c(Br)c1Br` belongs “inactive”; to `C=C(C)C(=O)OCCC(F)(F)C(F)(F)C(F)(F)C(F)(F)C(F)(C(F)(F)F)C(F)(F)F`, “inactive”. On to `C=CC(=O)OCC(F)(F)C(F)(F)C(F)(F)C(F)(F)COC(=O)C=C`, for which the call was inactive. As for `CCc1ccc(C(c2ccc(CC)cc2)C(Cl)Cl)cc1`, the compound was called inactive. In the case of `CO[Si](OC)(c1ccccc1)c1ccccc1`, the call was inactive. To `Cc1cc(C)cc(O)c1` belongs “inactive”; to `CCCCCCOC(=O)c1ccccc1O`, “inactive”; to `O=C(O)C(F)(F)C(F)(F)C(F)(F)C(F)(F)C(F)(F)C(F)(F)C(F)(F)C(F)(F)C(F)(F)C(F)(F)C(F)(F)C(F)(F)F`, “inactive”. The result for `CCCCCCS` reads “inactive”.

Take `CCCCOc1ccc(N)cc1`: the result was inactive.

As for `c1ccc(-c2ccccc2-c2ccccc2)cc1`, the call was inactive. Take `FC(F)(F)C(F)(F)C(F)(F)C(F)(F)C(F)(F)C(F)(F)C(F)(F)C(F)(F)CCS`: the compound was classed as inactive. Consider `CCCCNc1ccccc1`, for which the compound was classed as inactive. To `OCC(F)(F)C(F)(F)C(F)(F)C(F)(F)C(F)(F)C(F)(F)F` belongs “inactive”; to `O=C(O)C(F)(F)C(F)(F)C(F)(F)C(F)(F)F`, “inactive”. As to `Cc1ccc(S(=O)(=O)OCC(F)(F)C(F)(F)C(F)(F)C(F)(F)C(F)(F)C(F)F)cc1`, the outcome was inactive.

As for `CCCCCCOC(=O)c1ccccc1`, the compound was classed as inactive.

On to `CCN(Cc1cccc(S(=O)(=O)O)c1)c1ccc(C(=C2C=CC(=[N+](CC)Cc3cccc(S(=O)(=O)O)c3)C=C2)c2ccc(O)cc2S(=O)(=O)[O-])cc1`, for which the result was inactive.
